Calls of active or inactive are those of the source. The call rests on the fitted dose curve; in most records, active means well fitted activation curve with a large enough effect; inconclusive means small, poorly fitted or top-dose-only effect; inactive means flat fitted curve, though single readings scatter.
Assay: Confirmation and Secondary Assay for Modulators of Hemoglobin Beta Chain Splicing at IVS2 705 locus (AID 930);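 further: HeLa cells stably expressing the EGFP-705 splicing reporter; GFP fluorescence per well restored by corrected splicing of the IVS2-705 intron in EGFP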
Conditions: HeLa EGFP-705 splicing reporter, GFP fluorescence, 48 h; series mostly up to 46.1 µM
How it was run: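 Per-well GFP, captured at 1 x 8 µm resolution with 488 nm excitation, served as the read-out for HeLa EGFP-705 cells incubated 2 days with test compound versus DMSO.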

SMILES	outcome
O=C(O)P(=O)(O)O	inactive
CCCCC(CC)CN1CN(CC(CC)CCCC)CC(C)(N)C1 (centres undefined)	inactive
CN(C)CCOC(c1ccc(Cl)cc1)c1ccccn1 (centres undefined)	inactive
CCN(CC)CCNc1ccc(CO)c2sc3ccccc3c(=O)c12	inactive
CCCc1ncc(C[n+]2ccccc2C)c(N)n1	inactive
Cc1cc(C)cc(OCC2CNC(=O)O2)c1 (centres undefined)	inactive
Cc1ccccc1OCC(O)CO (centres undefined)	inactive
O=C1C(=O)c2ccccc2C(O)=C1C1CCC(c2ccc(Cl)cc2)CC1 (centres undefined)	inactive
CCOC(=O)[C@H](CCc1ccccc1)N[C@@H](C)C(=O)N1[C@H](C(=O)O)C[C@H]2CCCC[C@@H]21	inactive

— PubChem BioAssay (NCATS)
